# Measurements taken from PubChem BioAssay (NCI).
# This is part of a sample that, as a whole, favours compounds with a hit. Of some 83,000 tested, about 20% had one in any assay.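 48-hour exposure, single concentration, 96-well plates; percent growth endpoint where 0 means no net growth. Active: below 10.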 Unmarked numbers belong to inactive results. The source made the active and inactive calls.
# Assays:
# Assay in all cases: NCI-60 one-dose screen, 48 h (100 = growth as untreated, 0 = no growth, -100 = all killed)
# Settings in all cases: 10 µM unless noted
# SK-MEL-2 melanoma = test system: SK-MEL-2 melanoma
# EKVX NSCLC = test system: EKVX NSCLC
# SN12C renal = test system: SN12C renal
# UO-31 renal = test system: UO-31 renal
# TK-10 renal = test system: TK-10 renal
# ACHN renal = test system: ACHN renal
# CAKI-1 renal = test system: CAKI-1 renal
# CCRF-CEM leukemia = test system: CCRF-CEM leukemia
# MOLT-4 leukemia = test system: MOLT-4 leukemia
# A498 renal = test system: A498 renal
SMILES,growth (SK-MEL-2 melanoma),growth (EKVX NSCLC),growth (SN12C renal),growth (UO-31 renal),growth (TK-10 renal),growth (ACHN renal),growth (CAKI-1 renal),growth (CCRF-CEM leukemia),growth (MOLT-4 leukemia),growth (A498 renal)
COc1cc(/C=C/C(=O)c2ccc(Nc3nc(Nc4ccccc4)nc(Nc4ccc(Cl)cc4)n3)cc2)cc(OC)c1OC,82%,52.8%,69%,50.6%,74.7%,66.1%,66.4%,18.5%,25.5%,
O=c1[nH]c(=O)n(C2CC(O)C(CO)O2)cc1CO (stereo not drawn),53.5%,98.8%,76.2%,102%,90.5%,101%,86.3%,79.8%,,
N=C(N)c1ccc(-c2ccc(-c3ccc(Cl)cc3Cl)o2)nc1,103%,95.4%,-42.8% (active),-16.1% (active),61%,12.3%,53.8%,-12.9% (active),1.62% (active),
Nc1ccc(S(=O)(=O)Nc2ccsc2-c2nc(-c3ccccc3)no2)cc1,32.3%,73%,84.8%,71.3%,66.1%,87.8%,53.8%,,36.5%,61.2%
CCCc1cc(=O)oc2c3c(c4c(c12)OC(C)(C)C=C4)O[C@@H](C)[C@H](C)C3=O,97.1%,63%,82.7%,71.9%,83.2%,84.2%,72.8%,70.3%,69.1%,
CCCCCCNCc1cc(C(C)(C)C)cc(CNCCCCCC)c1O,-7.07% (active),-47.9% (active),-42.2% (active),-80.7% (active),-80.4% (active),-84.2% (active),16.7%,,-14.8% (active),-7.12% (active)
N=C(N)c1ccc(-c2ccc(/C=C/c3ccccc3)s2)cc1,102%,71.2%,-31.8% (active),63.1%,98.5%,-5.84% (active),32.5%,1.58% (active),-21% (active),
O=C1Nc2ccccc2/C1=N/N=C/c1ccc(OC2OC(CO)C(O)C(O)C2O)cc1 (stereo not drawn),107%,100%,101%,78.6%,110%,103%,95.1%,107%,,
CCn1c(Sc2nnc(NC(C)=O)s2)nc2c1c(=O)n(C)c(=O)n2C,103%,88.3%,94%,83.5%,103%,95.5%,93.7%,112%,113%,
CN1CCN(c2ccc3nc(/N=C/c4ccc5sc(-c6ccc([N+](=O)[O-])cc6)nc5c4)sc3c2)CC1,111%,97.7%,104%,92.2%,101%,108%,108%,101%,108%,
Cl.[Pt].[c-]1ccccc1-c1ccccn1.c1ccc(P(c2ccccc2)C([PH+](c2ccccc2)c2ccccc2)[PH+](c2ccccc2)c2ccccc2)cc1,-2.53% (active),10.8%,9.75% (active),-0.14% (active),21.1%,4.96% (active),-5.66% (active),14.5%,13.8%,
COc1ccc(/C(C)=C(\c2ccc(Cl)cc2)c2ccc(OCCN3CCCC3)cc2)cc1F,59.9%,47%,51.6%,28.9%,62%,50.9%,22%,,-5.27% (active),68%
COc1ccc(-c2cc(-c3ccc(Nc4nc(Nc5ccccc5)nc(Nc5ccc(Cl)cc5)n4)cc3)nc(N)n2)cc1,70.7%,58.8%,75%,69%,98%,74.6%,75.8%,27.1%,28.6%,
Cc1ccc(/C=C(\C#N)n2nnc3cc(Cl)c(Cl)cc32)cc1,26%,36.5%,19.5%,0.755% (active),44.6%,25.7%,22.2%,9.85% (active),9.51% (active),
N#Cc1c(NC(=O)c2ccccc2I)sc2c1CCCC2,26.4%,48.5%,53.5%,58.1%,106%,50.9%,45%,23.7%,34.9%,
O=C(NC(=S)Nc1ccc(-c2nc3ccccc3[nH]2)cc1)c1ccc2ccccc2c1,98.2%,58.2%,15.9%,-84.4% (active),-16.5% (active),-0.473% (active),24.5%,49.6%,59%,
CCn1c(Sc2nnc(NC(=O)CCN3CCCC3)s2)nc2c1c(=O)n(C)c(=O)n2C,108%,99.3%,96.8%,88.7%,104%,100%,94.6%,103%,108%,
NS(=O)(=O)Oc1ccc(-c2sc3cc(O)ccc3c2C(=O)c2ccc(OCCN3CCCCC3)cc2)cc1,84%,72.3%,69.1%,43.6%,72.4%,60.9%,49.3%,25.9%,11%,
CCCCN1CCN(c2ccc3nc(-c4ccc5nc(-c6cc(OC)c(OC)c(OC)c6)[nH]c5c4)[nH]c3c2)CC1,83.8%,106%,80.2%,79.8%,131%,86.8%,87.9%,25.1%,47%,
CC1=CC(=O)C(C(C)C)=CC1=Nc1cc(Br)c(O)c(Br)c1,23.5%,44.1%,36.3%,48.4%,93.2%,57.8%,51.3%,-1.08% (active),23.8%,
CC(=[N-])N1CCC[C@@H](Nc2c3ccccc3nc3ccccc23)C1.[Cl][Pt].[NH-]CCC[NH-],52.4%,52.3%,5.71% (active),27.4%,1.35% (active),-22.2% (active),15.5%,35.4%,14.6%,
N=C(N)c1ccc(-c2ccc(-c3ccc(Cl)cc3Cl)o2)cc1,105%,58.5%,-78.3% (active),-83.8% (active),30.5%,-89% (active),17.3%,0.678% (active),-29.2% (active),
O=C(NCCOCCOCCNc1cccc2c1C(=O)N(C1CCCNC1=O)C2=O)c1cc2c(o1)C(=O)c1ccccc1C2=O (stereo not drawn),-13.6% (active),17.7%,-74.3% (active),-19.8% (active),8.39% (active),14%,-10.1% (active),14.9%,8.89% (active),
Cl.Fc1c[c-]c(-c2ccccn2)c(F)c1.[Pt].c1ccc(P(c2ccccc2)C([PH+](c2ccccc2)c2ccccc2)[PH+](c2ccccc2)c2ccccc2)cc1,7.06% (active),20.8%,11.2%,-5.69% (active),24.3%,17.5%,-1.81% (active),17.3%,13.2%,
COc1ccccc1NC(=O)Nc1ccc(-c2nc3ccccc3o2)cc1,130%,92.8%,98.7%,94.5%,118%,95.4%,103%,101%,75.1%,
Cc1cn(C2CCCCC2)c(=O)[nH]c1=O,127%,121%,108%,99.8%,99.8%,103%,119%,117%,96.6%,
CCCN1CCN(c2ccc3nc(-c4ccc5nc(-c6ccc(OCC)c(OCC)c6)[nH]c5c4)[nH]c3c2)CC1,-73.9% (active),-3.15% (active),-37.5% (active),47.2%,-0.902% (active),-28.9% (active),-18.9% (active),5.88% (active),3.28% (active),
N#C/C(=C\c1ccc(Br)cc1)n1nnc2cc(Cl)c(Cl)cc21,33.9%,59.6%,35%,35.1%,59.6%,41%,21.9%,8.21% (active),6.13% (active),
Cc1nc(Nc2ccccn2)sc1C(=O)/C=C/c1ccc(Br)cc1,97.7%,60.4%,78.8%,49.7%,127%,75.2%,53.4%,31.1%,80%,
Nc1nc(Nc2ccc(Cl)cc2)nn1S(=O)(=O)c1ccc(-c2ccc(F)cc2)cc1,107%,81.5%,83.2%,57.2%,97.3%,81.8%,59.8%,95.1%,74.5%,
